Test results from the supplement of paper PMC8728848.
The sample as a whole holds a higher share of the strongest signals than the screen did.

Experiments:
Test in all cases: glycan array binding signal (z-score within array); higher = stronger binding
Conditions in all cases: glycan notation: IUPAC condensed, linker removed
GalNAc(b1-6)GalNAc = target: GalNAc(b1-6)GalNAc
Summary of the method: (§1)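 The Consortium for Functional Glycomics database supplied 3228 glycan arrays, of which those lacking an available protein sequence were dropped. The binding signal, a within-array Z-score, was averaged across arrays of the same protein sequence and across linkers. Negative scores can be read as non-binding.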

Glc(a1-6)Glc(a1-6)Glc = target: Glc(a1-6)Glc(a1-6)Glc
Summary of the method: as §1

[1] = target: GlcNAc(a1-4)Gal(b1-4)GlcNAc(b1-3)Gal(b1-4)[Fuc(a1-3)]GlcNAc(b1-3)Gal(b1-4)[Fuc(a1-3)]GlcNAc
Summary of the method: as §1

[2] = target: GlcNAc(b1-3)Gal(b1-4)GlcNAc
Summary of the method: as §1

[3] = target: GlcNAc(b1-3)Gal(b1-4)GlcNAc(b1-2)Man(a1-3)[GlcNAc(b1-3)Gal(b1-4)GlcNAc(b1-2)Man(a1-6)]Man(b1-4)GlcNAc(b1-4)GlcNAc
Summary of the method: as §1

[4] = target: GlcNAc(b1-3)Gal(b1-4)GlcNAc(b1-2)[GlcNAc(b1-3)Gal(b1-4)GlcNAc(b1-6)]Man(a1-6)[GlcNAc(b1-3)Gal(b1-4)GlcNAc(b1-2)Man(a1-3)]Man(b1-4)GlcNAc(b1-4)GlcNAc
Summary of the method: as §1

[5] = target: GlcNAc(b1-3)Gal(b1-4)GlcNAc(b1-3)Gal(b1-4)GlcNAc(b1-2)Man(a1-3)[GlcNAc(b1-3)Gal(b1-4)GlcNAc(b1-3)Gal(b1-4)GlcNAc(b1-2)Man(a1-6)]Man(b1-4)GlcNAc(b1-4)GlcNAc
Summary of the method: as §1

[6] = target: Man(a1-2)Man(a1-6)[Man(a1-3)]Man(a1-6)[Man(a1-2)Man(a1-2)Man(a1-3)]Man(b1-4)GlcNAc(b1-4)GlcNAc
Summary of the method: as §1

[7] = target: Neu5Ac(a2-3)Gal(b1-3)GalNAc
Summary of the method: as §1

[8] = target: Neu5Ac(a2-3)Gal(b1-3)GalNAc(b1-4)[Neu5Ac(a2-8)Neu5Ac(a2-3)]Gal(b1-4)Glc
Summary of the method: as §1

[9] = target: Neu5Ac(a2-3)Gal(b1-4)GlcNAc(b1-3)Gal(b1-4)GlcNAc(b1-3)Gal(b1-4)GlcNAc
Summary of the method: as §1

[10] = target: Neu5Ac(a2-3)Gal(b1-4)GlcNAc(b1-6)[Gal(b1-3)]GalNAc
Summary of the method: as §1

[11] = target: Neu5Ac(a2-3)Gal6S(b1-4)GlcNAc
Summary of the method: as §1

[12] = target: Neu5Ac(a2-3)[GalNAc(b1-4)]Gal(b1-4)GlcNAc
Summary of the method: as §1

[13] = target: Neu5Ac(a2-3)[GalNAc(b1-4)]Gal(b1-4)GlcNAc(b1-3)GalNAc
Summary of the method: as §1

[14] = target: Neu5Ac(a2-6)Gal(b1-4)GlcNAc(b1-2)[Neu5Ac(a2-6)Gal(b1-4)GlcNAc(b1-6)]Man(a1-6)[Neu5Ac(a2-6)Gal(b1-4)GlcNAc(b1-2)Man(a1-3)][GlcNAc(b1-4)]Man(b1-4)GlcNAc(b1-4)GlcNAc
Summary of the method: as §1

[15] = target: Neu5Ac(a2-6)Gal(b1-4)GlcNAc(b1-3)Gal(b1-4)GlcNAc(b1-3)Gal(b1-4)GlcNAc(b1-2)Man(a1-3)[Neu5Ac(a2-6)Gal(b1-4)GlcNAc(b1-3)Gal(b1-4)GlcNAc(b1-3)Gal(b1-4)GlcNAc(b1-2)Man(a1-6)]GalNAc
Summary of the method: as §1

Neu5Ac(a2-6)GalNAc = target: Neu5Ac(a2-6)GalNAc
Summary of the method: as §1

[16] = target: Neu5Ac(a2-6)GalNAc(b1-4)GlcNAc
Summary of the method: as §1

[17] = target: Neu5Ac(a2-8)Neu5Ac(a2-3)[Gal(b1-3)GalNAc(b1-4)]Gal(b1-4)Glc
Summary of the method: as §1

[18] = target: Neu5Ac(b2-6)Gal(b1-4)GlcNAc
Summary of the method: as §1

Neu5Gc(a2-6)GalNAc = target: Neu5Gc(a2-6)GalNAc
Summary of the method: as §1

B1: pilr alpha (protein)
chain: MLYGVTQPKHLSASMGGSVEIPFSFYYPWELATAPDVRISWRRGHFHRQSFYSTRPPSIHKDYVNRLFLNWTEGQKSGFLRISNLQKQDQSVYFCRVELDTRSSGRQQWQSIEGTKLSIT
GalNAc(b1-6)GalNAc
  glycan array binding signal (z-score): 0.632
Glc(a1-6)Glc(a1-6)Glc
  glycan array binding signal (z-score): -0.27
[1]
  glycan array binding signal (z-score): 0.876
[2]
  glycan array binding signal (z-score): -0.07
[3]
  glycan array binding signal (z-score): 0.049
[4]
  glycan array binding signal (z-score): 1.61
[5]
  glycan array binding signal (z-score): 1.68
[6]
  glycan array binding signal (z-score): -0.021
[7]
  glycan array binding signal (z-score): -0.231
[8]
  glycan array binding signal (z-score): -0.149
[9]
  glycan array binding signal (z-score): -0.173
[10]
  glycan array binding signal (z-score): -0.533
[11]
  glycan array binding signal (z-score): -0.007
[12]
  glycan array binding signal (z-score): -0.65
[13]
  glycan array binding signal (z-score): 0.118
[14]
  glycan array binding signal (z-score): 0.09
[15]
  glycan array binding signal (z-score): 1.89
Neu5Ac(a2-6)GalNAc
  glycan array binding signal (z-score): -0.546
[16]
  glycan array binding signal (z-score): -0.492
[17]
  glycan array binding signal (z-score): -0.167
[18]
  glycan array binding signal (z-score): -0.768
Neu5Gc(a2-6)GalNAc
  glycan array binding signal (z-score): -0.353
